# Only some compounds are listed: those with a hit (about 27% of all), similar ones and a draw of the others.
# Cav3 T inh: blocks human Cav3.2 T-type calcium channel; O95180; Cav3.2-expressing cells, Fluo-4 calcium fluorescence FDSS; hits give low values; B-score at 10 µM; 100,000 compounds, 4% hits;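 active = single-dose well whose peak fluorescence ratio is a statistical outlier from its plate by either plate-standardised score or position-corrected B-score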
# CYP2C9 inhib: inhibitors of human CYP2C9 | P11712 | CYP2C9 Supersomes, luciferin-H conversion, luminescence | inhibition, % at 5 µM | 96,000 compounds, 20% hits;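 active = blocking of liver enzyme CYP2C9 beyond about 50% at 5 µM, limit read from the data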
# Target sequence (P11712 whole entry, looked up): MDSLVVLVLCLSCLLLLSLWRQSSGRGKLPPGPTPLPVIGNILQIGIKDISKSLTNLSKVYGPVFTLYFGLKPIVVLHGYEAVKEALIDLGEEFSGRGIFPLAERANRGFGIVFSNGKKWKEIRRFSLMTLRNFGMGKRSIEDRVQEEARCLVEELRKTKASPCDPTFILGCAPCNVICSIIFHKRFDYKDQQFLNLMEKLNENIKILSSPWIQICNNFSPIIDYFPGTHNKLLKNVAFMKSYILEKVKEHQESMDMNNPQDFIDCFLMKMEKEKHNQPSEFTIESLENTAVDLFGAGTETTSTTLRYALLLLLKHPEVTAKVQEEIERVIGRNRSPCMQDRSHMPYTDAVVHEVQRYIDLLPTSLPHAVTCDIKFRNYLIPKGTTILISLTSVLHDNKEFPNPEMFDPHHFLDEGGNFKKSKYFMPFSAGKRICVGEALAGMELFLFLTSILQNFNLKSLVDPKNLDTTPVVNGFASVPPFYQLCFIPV
# CYP2C19 inhib: blocks human cytochrome P450 2C19. P33261. CYP2C19 Supersomes, luciferin-H EGE luminescence, 30 min. inhibition, % at 5 µM. 96,000 compounds, 21% hits. AID 778;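 active = CYP2C19 inhibition above a set limit at 5 µM in the primary screen, cut at about 50% in these data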;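 note: plate controls were negative control wells for no effect and 2.5 mM tranylcypromine positive control for full effect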
# CYP2C19 activ: increases human CYP2C19 enzyme activity | P33261 | recombinant CYP2C19, luciferin-H EGE luminescence; hits give high values; 0 = fully inhibited enzyme, 1 = untreated enzyme | activation factor at 5 µM | 96,000 tested, under 10 active;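 active = activation factor of at least 2 at 5 µM in the primary screen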;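 note: 0 = wells with 2.5 mM tranylcypromine and 1 = vehicle-only wells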
# CYP2C9 activ: increases human cytochrome P450 2C9 activity. recombinant CYP2C9, luciferin-H conversion, luminescence; hits give high values; factor 1 = untreated enzyme, 0 = blocked. activation factor at 5 µM. 96,000 compounds, 1.4% hits. P11712;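 active = activation factor of 2 or more for CYP2C9 at a 5 µM dose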;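 note: 0 = sulfaphenazole-blocked wells and 1 = vehicle-only wells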
# * = called active by the depositor; x = not tested or not shown.
SMILES,Cav3 T inh,CYP2C9 inhib,CYP2C19 inhib,CYP2C19 activ,CYP2C9 activ
Oc1c(C(c2cccs2)N2CCN(c3cccc(Cl)c3)CC2)sc2ncnn12 (stereo not drawn),-1.8,54*,42,0.6,0.5
Cc1ccccc1Nc1nc(N)nc(CSCc2c(C)noc2C)n1,0.31,57*,64*,0.4,0.4
O=C(OCc1nnc(-c2ccc(Cl)cc2)o1)c1ccncc1,-0.49,67*,65*,0.3,0.3
CCOC(=O)c1c(C)[nH]c(C)c1C(=O)COC(=O)C1CCCN1S(=O)(=O)c1ccccc1F (stereo not drawn),-0.11,95*,100*,0,0.1
Cn1cnnc1SCC(=O)Nc1sc2c(c1C#N)CCCCC2,-1.1,x,x,x,x
O=C(NCCCN1CCN(c2ccc(F)cc2)CC1)c1cccc(N2CCCC2=O)c1,0.75,28,80*,0.2,0.7
COc1ccc2occ(C(C)=O)c2c1,0.55,3,16,0.8,1
COc1ccc(-c2cc(-c3ccc(OC)cc3)c(C#N)c(SC)n2)cc1,-0.84,x,x,x,x
Cc1c(C(=O)N2CCOCC2)sc(NC(=O)c2ccc3c(c2)OCO3)c1C#N,0.22,11,-8,1.1,0.9
O=C(O)CCC(=O)N1CCc2cc(S(=O)(=O)N(CCc3ccccc3)Cc3ccccc3)ccc21,-2.3,12,0,1,0.9
O=C(C1CC1)N1CCc2cc(S(=O)(=O)NCC3COc4ccccc4O3)ccc21 (stereo not drawn),-3,52*,72*,0.3,0.5
CCOC(=O)c1c(-c2ccc(Cl)cc2)c(C#N)c(=O)n(N)c1N,x,-4,16,0.8,1
COC(=O)c1ccc(C(C(=O)NCc2ccccc2)N(Cc2cccs2)C(=O)c2cnccn2)cc1 (stereo not drawn),-0.21,32,7,0.9,0.7
Cc1ccc(N(C(=O)C2CCC(=O)N2)C2(C(=O)NC3CCCC3)CCCCC2)cc1 (stereo not drawn),-0.18,22,4,1,0.8
COCCNC(=O)Cn1c(=O)n(C)c2ccccc21,0.56,3,-3,1,1
OCCNc1nc(C2CC2)nc2c1nnn2Cc1ccccc1Cl,-1.3,60*,82*,0.2,0.4
COc1ccc(C(=O)NCc2cccnc2)cc1S(=O)(=O)N1CCOCC1,0.54,4,-1,1,1
c1ccc2[nH]c(SCc3cscn3)nc2c1,0.62,23,91*,0.1,0.8
COc1cccc(CNC(=O)CCNS(=O)(=O)c2cccs2)c1,1.6,6,90*,0.1,0.9
CC12CC(c3ccccc3O1)C(C(=O)NCc1ccccc1)C(=O)N2 (stereo not drawn),-1.6,21,60*,0.4,0.8
Cc1ccc(Sc2ncnc3onc(C)c23)cc1,-0.08,23,67*,0.3,0.8
Cc1ccc(C)c(Cn2c(CO)nc3ccccc32)c1,-6.4*,6,36,0.6,0.9
Cc1ccc(C)c(-c2cc(C(=O)Nc3nccs3)c3ccccc3n2)c1,-2.6,49,12,0.9,0.5
Cc1nn(Cc2ccc(Cl)c(Cl)c2)c(C)c1NC(=O)c1cc(-c2ccc3c(c2)OCO3)on1,-2.6,66*,34,0.7,0.3
CC(C(=O)NC1CCCC1)N(Cc1ccco1)C(=O)c1snc(C(=O)NC2CCCC2)c1N (stereo not drawn),-2.9,44,23,0.8,0.6
SMILES,Cav3 T inh,CYP2C9 inhib,CYP2C19 inhib,CYP2C19 activ,CYP2C9 activ
CC(C)N(CCc1ccncc1)C(=O)Nc1ccc(Cl)c(Cl)c1,0.26,99*,100*,0,0
COCc1cc(C)nc(NCCc2ccccc2)c1C#N,-0.33,4,52*,0.5,1
Nn1c(=O)[nH]c2ccccc2c1=O,-0.1,x,x,x,x
CC(C(=O)NC1CCCC1)N(C(=O)c1snc(C(N)=O)c1N)c1ccc2c(c1)OCCO2 (stereo not drawn),0.82,50*,15,0.9,0.5
c1cc2c(cc1Nc1nc(-c3ccc4c(c3)OCO4)cs1)OCCO2,0.041,87*,73*,0.3,0.1
CCCn1nc(NC(=O)C2CCCO2)c2cc3cc(C)ccc3nc21 (stereo not drawn),0.13,28,2,1,0.7
COc1c(Cl)cc(-c2noc(C)c2C(=O)NC(C)C)cc1Cl,-0.13,x,x,x,x
CCCn1c(=O)c2ccccc2n2c(SCc3c(C(=O)OCC)oc4ccccc34)nnc12,-3.3,64*,59*,0.4,0.4
CCCc1nc2ccccc2c(C(=O)OC2CCOC2=O)c1CC (stereo not drawn),-0.38,65*,53*,0.5,0.3
Cc1csc2nc(CNS(=O)(=O)c3ccc4c(c3)CCCC4)cn12,-0.41,-103,54*,0.5,2*
Fc1cccc2sc(Nc3nnc(-c4ccccc4)o3)nc12,-5*,x,x,x,x
COc1ccc(N=C2SC(CC(=O)Nc3ccc(OC)cc3OC)C(=O)N2C)cc1 (stereo not drawn),-0.78,52*,49,0.5,0.5
COc1cccc(C2C(C#N)=C(N)Oc3cc(C)[nH]c(=O)c32)c1OC (stereo not drawn),x,6,5,1,0.9
Cc1ccc(S(=O)(=O)N2CCN(C3CCN(Cc4ccccc4)CC3)CC2)cc1,0.68,11,3,1,0.9
CC1CCN(c2nc(-c3ccccc3)cc(C(F)(F)F)n2)CC1,-0.77,0,1,1,1
COc1ccc(NC(=O)C2CCCCN2S(=O)(=O)c2ccc(F)cc2)c(OC)c1 (stereo not drawn),-0.24,26,43,0.6,0.7
NC(=O)NOCc1ncc(C(F)(F)F)cc1Cl,0.076,-1,3,1,1
CSc1nc(Oc2ccc(=O)n(C)n2)nc(N(C)C)n1,-0.16,3,31,0.7,1
N#Cc1ccsc1NC(=O)CN1CCCCCC1,0.79,21,50*,0.5,0.8
O=C1c2ccccc2C(=O)N1CCc1nc(-c2cccnc2)no1,1.5,26,51*,0.5,0.7
Cc1ccc(C)c(-n2c(SCC(=O)Nc3nonc3C)nnc2-c2ccoc2C)c1,-6*,82*,36,0.6,0.2
O=C(CN1CCCCC1)Nc1ccccc1,-1.8,5,34,0.7,0.9
COc1cccc(-c2cc(C(=O)Nn3cnnc3)c3ccccc3n2)c1,0.27,97*,77*,0.2,0
CCC(C)[C@H](NC(=O)OC(C)(C)C)C(=O)N/N=C/C1=Cc2ccccc2OC1 (stereo partly drawn),-5.3*,44,-4,1,0.6
CC1CCCC(NS(=O)(=O)c2ccc3c(c2)OCCO3)C1C (stereo not drawn),-1.3,61*,97*,0,0.4
COc1ccc(NC(=O)c2nnn(Cc3ccc(SC)cc3)c2N)c(OC)c1,-0.69,-147,5,1,2.5*
Cc1ccc(C=C2C(=O)c3ccccc3C2=O)s1,-0.52,48,13,0.9,0.5
CC(C)(C)C(=O)Cn1c(=N)n(Cc2ccccc2)c2ccccc21,-4.1,x,x,x,x
CC1(OC(=O)c2cccs2)C(=O)C=C2C=C(C3CC3)OC=C2C1=O (stereo not drawn),-2.8*,x,x,x,x
Cc1cc(Cl)ccc1OCC(=O)NCCOc1nc(N2CCOCC2)nc(N2CCOCC2)n1,1.6,23,19,0.8,0.8

# High-throughput results (PubChem)
